From PubChem BioAssay AID624330 (Southern Research Specialized Biocontainment Screening …, 2012) come the findings set out here.

Each structure is given as a SMILES string. Screen size: about 340,000 compounds; about 2,100 (0.62%) were called active.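 How the source made its calls: active means first-screen hits whose inhibition reached a set limit at any dose in the follow-up dose series; inconclusive means inhibition above the set first-screen limit but never retested; inactive means the rest.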 Only a sample is shown. Potency and affinity values are given separately.

Chain of Rac GTPase-activating protein 1 (Homo sapiens) (Q9H0H5 whole entry, looked up): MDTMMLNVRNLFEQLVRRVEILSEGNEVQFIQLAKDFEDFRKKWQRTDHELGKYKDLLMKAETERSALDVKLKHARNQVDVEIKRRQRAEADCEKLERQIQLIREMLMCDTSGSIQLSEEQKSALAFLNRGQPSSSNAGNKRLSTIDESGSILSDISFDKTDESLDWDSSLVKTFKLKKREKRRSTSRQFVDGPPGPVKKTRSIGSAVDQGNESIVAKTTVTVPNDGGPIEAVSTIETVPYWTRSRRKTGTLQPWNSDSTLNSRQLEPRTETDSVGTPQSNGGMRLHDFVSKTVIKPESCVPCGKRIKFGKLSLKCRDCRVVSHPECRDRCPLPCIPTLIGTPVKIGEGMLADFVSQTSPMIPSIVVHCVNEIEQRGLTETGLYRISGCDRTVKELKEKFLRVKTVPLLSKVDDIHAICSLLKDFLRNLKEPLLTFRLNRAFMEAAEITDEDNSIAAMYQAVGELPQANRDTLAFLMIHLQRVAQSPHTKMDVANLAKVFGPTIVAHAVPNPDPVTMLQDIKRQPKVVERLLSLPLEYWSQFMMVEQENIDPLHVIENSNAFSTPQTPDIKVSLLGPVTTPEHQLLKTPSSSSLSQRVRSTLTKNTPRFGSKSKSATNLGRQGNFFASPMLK

The assay has as its target Rac GTPase-activating protein 1 (Homo sapiens) (UniProt Q9H0H5). As to the kind of experiment: blockers of MgcRacGAP-driven Rac1 GTP hydrolysis – biochemical, ADP Hunter fluorescence, primary and confirmatory, confirmation (AID 624330).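 Further: fluorescence reports GDP produced by GAP-driven GTP hydrolysis.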 Particulars: MgcRacGAP-stimulated Rac1 GTP hydrolysis, at 30 µM, active compounds read high, GST-tagged Rac1 F28L mutant substrate.
Regarding `COc1ccc(CN2C(=O)c3cccnc3C2=O)cc1S(=O)(=O)N1CCCCC1`, the inhibition was 5.59% (inactive). To `CCN1CCN(c2ccc(NC(=O)c3ccccc3F)cc2Cl)CC1` belongs 10.3% (inactive). As to `O=C(CSc1nc(=O)n2ccccc2n1)N1CCC(Cc2ccccc2)CC1`, the inhibition is 2.37% (inactive). The value for `CC(C)Nc1nc(NC2CCCC2)nc(N2CCOCC2)n1` was -6.17% (inactive); that for `Cc1cccc(NS(=O)(=O)c2cccc(C(=O)N3CCCCCCC3)c2)c1` was 7.59% (inactive); that for `CCOC(=O)C1=C(C)NC(C)=C(C(=O)OCC)C1C(=O)O` was -2.63% (inactive). As to `Oc1ccc(/C=C/c2ccnc3ccccc23)cc1`, the inhibition was 20.5% (inactive). As for `CN(C)c1ccc(/C=C/c2ccc3ccccc3n2)cc1`, the inhibition was 10.9% (inactive). Consider `C(=C\c1ccc2ccccc2n1)/c1ccccc1`, for which the inhibition is -0.19% (inactive).

As for `O=c1[nH]c2ccccc2nc1/C=C/c1ccc(F)cc1`, the inhibition was 2.77% (inactive). Consider `O=C(Nc1cccc(S(=O)(=O)NC2=NCCCCC2)c1)c1cc(-c2ccc(Cl)cc2)nc2ccccc12`, for which the inhibition is 9.39% (inactive). With `Cc1ccc(-c2nnc(SCC(=O)Nc3nc4c(s3)CCCC4)n2C)cc1`, the inhibition is 10.7% (inactive). Consider `Cc1ccc(NC(=O)CCC(=O)N/N=C/c2ccccc2O)cc1`, for which the inhibition was -6.53% (inactive). To `COc1ccc(O)c(/C=N/NC(=O)CCC(=O)Nc2cccc(C)c2)c1` belongs 6.29% (inactive); to `COc1ccc(O)c(/C=N/NC(=O)CCC(=O)Nc2ccc(C)cc2)c1`, 5.47% (inactive); to `Cc1cccc(NC(=O)CCC(=O)N/N=C/c2cc([N+](=O)[O-])ccc2O)c1`, 5.13% (inactive). For the molecule `COc1ccc(N2CCN(C(=O)COC(=O)Cc3ccc(F)cc3)CC2)cc1`, the inhibition was 17.9% (inactive).

Turning to `C[C@@H]1CN([C@H](C)CO)C(=O)CCCn2nncc2CO[C@H]1CN(C)Cc1ccc(O)cc1`, the inhibition was 7.18% (inactive). `Cn1c(SCC(=O)N2CCOCC2)nnc1-c1ccco1`: the inhibition is -0.83% (inactive).

`O=C(c1cc(-c2ccco2)on1)N1CCOCC1`: the inhibition is 2.62% (inactive). To `Cc1cccc(N2C(=O)C(O)=C(C(=O)c3cccs3)C2c2ccc(F)cc2)n1` (stereo unspecified) belongs 11.6% (inactive); to `CC1CCN(CC(=O)Nc2cc(C(F)(F)F)ccc2Cl)CC1`, 6.71% (inactive); to `O=C(CC(=O)c1ccccc1)Nc1cc(C(F)(F)F)ccc1Cl`, -0.8% (inactive). With `COc1ccc(OC)c(NC(=O)CC2(CC(=O)O)CCCC2)c1`, the inhibition is 5.41% (inactive).

Consider `O=C(Nc1cccc(-n2cnnn2)c1)c1cc2ccccc2o1`, for which the inhibition was 0.98% (inactive). For the molecule `CC(=O)Nc1cccc(-c2csc(NCc3ccco3)n2)c1`, the inhibition was 15.4% (inactive). `CC(=O)Nc1ccc(-c2csc(NCc3ccccc3)n2)cc1`: the inhibition is 8.92% (inactive). To `N/C(=N\OC(=O)c1ccco1)c1cccc([N+](=O)[O-])c1` belongs 6.07% (inactive); to `CCn1cc(Cl)c(C(=O)Nc2nccs2)n1`, 1.45% (inactive); to `C=C(C)CSc1nnc(-c2ccc(OC)cc2)n1N`, 5.76% (inactive). The value for `CC(C)(C)c1cc(C(=O)N/N=C/c2ccc(F)cc2)n(-c2ccccc2)n1` was 6.73% (inactive); that for `O=C(N/N=C/c1cccc(C(F)(F)F)c1)c1ccc(O)cc1` was 6.36% (inactive). On to `CC(C)(C)c1cc(C(=O)N/N=C/c2ccccc2O)n(-c2ccccc2)n1`, for which the inhibition was 2.15% (inactive). Consider `O=C(O)c1ccc(C=NNC(=O)c2ccccc2NS(=O)(=O)c2cccs2)cc1`, for which the inhibition is 7.04% (inactive). In the case of `O=C(Nc1ccccc1C(=O)N/N=C/c1ccncc1)c1ccccc1`, the inhibition is 9.96% (inactive). The value for `O=C(N/N=C/c1ccc(C(F)(F)F)cc1)c1ccc(O)cc1` was 8.28% (inactive); that for `O=C(Nc1ccccc1C(=O)N/N=C/c1ccco1)c1ccccc1` was 7.26% (inactive).

Turning to `O=C(NN=Cc1ccc(F)cc1)c1ccccc1NS(=O)(=O)c1cccs1`, the inhibition was 5.29% (inactive).

Regarding `O=C(CSc1nnc(C2CC2)n1-c1ccccc1)NC1CCS(=O)(=O)C1` (stereo unspecified), the inhibition was -2.5% (inactive). For the molecule `CCOC(=O)c1cc(C)nn1-c1nc(Cl)cc(OC)n1`, the inhibition was 5.27% (inactive). As for `COC(=O)c1ccccc1NC(=O)Oc1ccc(C(C)C)cc1`, the inhibition is 8.33% (inactive). To `Cc1ccc(NS(=O)(=O)c2ccc(-n3cccn3)cc2)nc1` belongs 4.91% (inactive); to `COc1ccc(S(=O)(=O)N2CCCCC2)cc1NC(=O)C1CSC2(C)CCC(=O)N12` (stereo unspecified), 5.04% (inactive). To `CC(C)(C)C(=O)NC(=S)NNC(=O)C(c1ccccc1)c1ccccc1` belongs 6.5% (inactive); to `O=C(O)CC/C(=N/NC(=O)CNC(=O)c1ccc2c(c1)OCCO2)c1ccccc1`, 3.51% (inactive). To `CCOC(=O)C(=O)Nc1cccc(C(=O)OCC)c1` belongs -6.93% (inactive). As for `COc1ccc(C=NNC(=O)c2ccccc2NS(=O)(=O)c2cccs2)cc1O`, the inhibition is 12.1% (inactive). For the molecule `CC(NC(=O)c1ccccc1)C(=O)N/N=C/c1ccc(O)cc1` (stereo unspecified), the inhibition was 27% (inactive). The value for `COc1ccccc1/C=N/NC(=O)C(NC(=O)c1ccccc1)=C(C)C` was 4.44% (inactive); that for `O=C(NN=Cc1cc(Br)c(O)c(Br)c1)c1ccccc1NS(=O)(=O)c1cccs1` was 15.4% (inactive); that for `COc1ccc(/C=N/NC(=O)Nc2cccc3nsnc23)cc1OC` was 6.64% (inactive). The value for `O=C(NN=Cc1c(F)cccc1F)c1ccccc1NS(=O)(=O)c1cccs1` was 3.9% (inactive); that for `COc1ccc(/C=N/NC(=O)Nc2cccc3nsnc23)cc1` was -1.96% (inactive); that for `COc1cc(C=NNC(=O)c2ccccc2NS(=O)(=O)c2cccs2)cc(OC)c1O` was 9.93% (inactive). As for `COc1ccc(-c2cc(-c3ccccc3)nc(N3CCCC3)n2)cc1OC`, the inhibition was 3.15% (inactive). To `Cc1cc(C)c(C)c(S(=O)(=O)NCCCN2CCCC2=O)c1C` belongs 5.47% (inactive). On to `CC(C)(C)c1ccc(N2C(=O)CC(c3ccccc3)C2=O)cc1` (stereo unspecified), for which the inhibition is 4.86% (inactive). In the case of `Cc1nc(N2CCN(C(=O)c3ccco3)CC2)c(C#N)c2c1CCCC2`, the inhibition was 5.84% (inactive). Regarding `COc1cccc(C(=O)N2CCN(Cc3ccc4c(c3)OCO4)CC2)c1OC`, the inhibition was 9.39% (inactive). The value for `COc1cc(OC)cc(C(=O)N2CCN(Cc3ccccc3C(F)(F)F)CC2)c1` was 11.6% (inactive); that for `CCOC(=O)N1CCN(Cc2ccc3c(c2)OCO3)CC1` was 11.9% (inactive); that for `COc1cccc(C(=O)N2CCN(Cc3ccccc3Br)CC2)c1` was 21.5% (inactive). Regarding `COc1cc(C(=O)N2CCN(Cc3ccc4c(c3)OCO4)CC2)cc(OC)c1OC`, the inhibition was 13.3% (inactive). Turning to `COc1ccccc1C(=O)N1CCN(Cc2ccc3c(c2)OCO3)CC1`, the inhibition was 2.13% (inactive).

As to `CCOCC(=O)N1CCN(Cc2ccc3c(c2)OCO3)CC1`, the inhibition is -16% (inactive). The value for `Cc1cc(C)cc(C(=O)N2CCN(Cc3ccc4c(c3)OCO4)CC2)c1` was 0.95% (inactive).
